In PubChem BioAssay (NCI):
Compounds without any hit were thinned out: in the full panel of roughly 83,000, 20% have a hit.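 Values shown are percent growth following 48 h exposure of cells in 96-well plates to a single concentration of compound; below 10 was considered active.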 Values without a mark were called inactive. Activity calls are given as the source filed them.

The molecules below were run on MDA-MB-468 breast (assay: NCI-60 one-dose screen, 48 h (100 = growth as untreated, 0 = no growth, -100 = all killed)). Settings: 10 µM unless noted.

Row | SMILES | growth
1 | N/C(=N\C(N)=N\c1nc2ccccc2s1)c1cccc(F)c1 | 92.9% [5 µM]
2 | CC1=NN(c2cccc(Cl)c2)C(=O)/C1=C\c1cn(CC(O)CN2CCCCC2)c2ccccc12 (stereo not given) | 23.7%
3 | O=C(O)C1CN(c2cccc(Cl)c2)N(c2cccc(Cl)c2)C1=O (stereo not given) | 78.7%
4 | CC(=O)c1cc2c(c(O)c1C)C(=O)C(=O)c1c(O)cccc1-2 | -58% (active)
5 | O=C(NCCCl)c1cc(Cl)cc(Cl)c1 | 108%
6 | COc1ccc2nc3c(n2c1)C(=O)C(=O)c1ccccc1-3 | -10.8% (active)
7 | CCC(C)(C)C(=O)O[C@H]1C[C@@H](C)C=C2C=C[C@H](C)[C@H](CC[C@@H]3CC(SCCN)CC(=O)O3)[C@H]21 (stereo not given in full) | 90.3%
8 | COc1ncnc2c(-c3ccccc3)cn(COCc3ccccc3)c12 | 42.1%
9 | O=C(O)c1cccc(S(=O)(=O)c2ccccc2)c1 | 94.7%
10 | O=C(Nc1ccncc1)C(=O)c1cn(S(=O)(=O)c2ccc(F)cc2)c2ccccc12 | 14.9%
11 | CCCCCCCCCCCCCCCCCCOc1ccccc1CC(=O)NCC[N+]1(C)CCCC1 | 3.53% (active)
12 | CCn1cc(/C=C2\Oc3cc(OCC#N)ccc3C2=O)c2cc(OC)ccc21 | 20%
13 | COC1=C(OC)C(=O)C(OC)=C(OC)C1=O | 33.4%
14 | C=C1C(=O)O[C@H]2[C@H]1CC/C(Cn1cc(-c3cc(C)c(C)cc3C)nn1)=C\CC[C@@]1(C)O[C@@H]21 | -75.6% (active)
15 | CSc1nc(N)c2c(n1)N(C)C=NS2(=O)=O | 107%
16 | CN1C(=O)N(C)C2(c3ccccc3)n3c(s/c(=C\c4ccccc4)c3=O)=NNC12c1ccccc1 (stereo not given) | 80.8%
17 | Cc1ccc2c(c1)C(C)Cc1c(Cl)ncnc1N2C (stereo not given) | -26.4% (active)
18 | COc1cccc(CCC(=O)c2cc3c(N)c(C(=O)Nc4cccc(Cl)c4C)sc3nc2C)c1 | 15.1%
19 | C/C(=N\NC(=S)N1CC2CCC(CC2)C1)c1ccccn1 | -14.9% (active)
20 | Clc1ccc2c(c1)-c1ccccc1C1=NCCN12 | 7.52% (active)

Row | SMILES | growth
21 | Cc1ccc(Nc2c(C(N)=O)cnc3ccc(S(=O)(=O)Nc4cc(C)on4)cc23)cc1 | 92.4%
22 | CS(=O)CCCCCN=C=S (stereo not given) | -11.3% (active)
23 | COc1ccc2c(c1)c(-c1nc(-c3cn(C)c4ncccc34)cs1)cn2CCCN1CCCCC1 | 70.9%
24 | CCNc1nc(-c2ccc(F)cc2)c(C#N)c(=O)n1C | 45%
25 | COc1ccc(N/C=C/C2=[N+](C)c3ccccc3C2(C)C)c(OC)c1 | 80.5%
26 | CCOC(=O)c1c(NC(=O)c2cccc(C(F)(F)F)c2)sc2c3c(ccc12)OCN(C)C3 | -67.2% (active)
27 | O=C1/C(=C/c2ccc(-c3cccc(C(F)(F)F)c3)o2)SC(=S)N1CCc1ccc(O)cc1 | 95%
28 | O=CC(OC(=O)c1ccccc1)C(OC(=O)c1ccccc1)C(COC(c1ccccc1)(c1ccccc1)c1ccccc1)OC(=O)c1ccccc1 (stereo not given) | 74.6%
29 | O=C(Nc1nc2ccccc2[nH]1)C(=O)Nc1nc2ccccc2[nH]1 | 103%
30 | CC(=O)OC/C=C(/C)C[P+](c1ccccc1)(c1ccccc1)c1ccccc1 | 1.61% (active)
31 | CC(C)=C1CCC(C)C/C1=N\N=C(N)N (stereo not given) | 101%
32 | CCc1nc2ccc(Cc3ccc(C(=O)NO)cc3)cc2c(=O)n1CCc1ccccc1 | -65.1% (active)
33 | CC(C)(C)c1[nH]nc2c1C(c1cc3ccccc3[nH]c1=O)Nc1cc(C(=O)Nc3ccc(Cl)cc3)ccc1N2 (stereo not given) | -15.9% (active)
34 | COc1ccc2nc(C)cc(Nc3ccccc3O)c2c1 | 63.5%
35 | O=C1CCCCCCCCC(O)C(O)CCCC(c2cccs2)O1 (stereo not given) | 95.5%
36 | COc1cc2oc(-c3cccc(C(=O)Nc4ccccc4)c3)cc(=O)c2c(O)c1OC | 69.4%
37 | COc1ccc2nc3cc(Cl)ccc3c(NCCCNC(C)=O)c2c1 | 39.5%
38 | Cc1nn(-c2ccccc2)c2ncnc(N/N=C/c3ccccc3)c12 | 84.3%
39 | O=C1C(SCc2ccccc2)=C(Cl)CN1c1ccccc1 | 79.7%
40 | Clc1nc(Cl)c2ncn(-c3ccccc3)c2n1 | 3.71% (active)
